Results: PubChem BioAssay (EPA / NIEHS)
Results filed as inconclusive are left out. Active and inactive are the calls of the source. The calls were made as follows: active = hit-call score of the fitted dose curve at least 0.9, where 1 is the maximum; inconclusive = response in the unintended direction; inactive = score below 0.9.

read-out: sulfotransferase (SULT2A), SULT2A1 (gene 6822); assay: CLD_SULT2A_6hr: CellzDirect (CLD) Gene Expression Assay for sulfotransferase (SULT2A) at 6 hours (AID 2283669);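 also: hits raise transcript level above the DMSO vehicle baseline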
Experimental: CLD_6hr is a cell-based, multiplexed-readout assay that uses hepatocyte, a human liver primary cell, with measurements taken at 6 hours after chemical dosing in a 96-well plate.CLD_SULT2A_6hr is one of 16 assay component(s) measured or calculated from the CLD_6hr assay. It is designed to make measurements of mRNA induction, a form of inducible reporter, as detected with chemiluminescence signals by Quantitative Nuclease Protection Assay (qNPA) technology.Data from the assay component CLD_SULT2A_6hr was analyzed at the endpoint, CLD_SULT2A_6hr, in the positive analysis fitting direction relative to DMSO as the negative control and baseline of activity. Using a type of inducible reporter, gain-of-signal activity can be used to understand changes in the reporter gene as they relate to the gene SULT2A1. Furthermore, this assay endpoint can be referred to as a primary readout. To generalize the intended target to other relatable targets, this assay endpoint is annotated to the transferase intended target family, where subfamily is sulfotransferase.
Human hepatocyte cultures were treated daily for two consecutive days with fresh dosing solutions containing appropriate concentrations of the 320 ToxCast chemicals (chemical identities were blinded to CellzDirect and other ToxCast collaborators), vehicle control (0.2% DMSO), and positive control inducers as summarized in Table 1. Due to the large number of treatment groups and chemicals examined, the ToxCast chemicals were divided into two groups (spanning two independent cultures of hepatocytes from separate donor preparations (Hu778: ToxCast plates 1 and 2; Hu776: ToxCast plates 3 and 4). Each preparation of human hepatocyte cultures was treated with respective vehicle control, medium only control, set of six positive controls/reference chemicals for the five hepatic receptor pathways, and a subset of eight of the ToxCast chemicals (indoxacarb, pyrithiobac-sodium, norflurazon, cyhalofop-butyl, methomyl, thiram, acetochlor, and propiconazole). These replicate data, coupled with internal replicates designed within the blinded ToxCast chemical library, provided additional data to evaluate interindividual differences between hepatocyte preparations and their potential impact on chemical profiles.Cell morphology and integrity were evaluated using phase-contrast microscopy as an indicator of hepatocyte cell health (Tyson & Green, 1987). Cultures for each treatment group (i.e., media, vehicle [0.2% DMSO], positive control inducers [multiple concentrations], and the ToxCast chemicals [multiple concentrations]) were observed and cell morphology was assessed relative to vehicle control cultures at each harvest time point (0, 6, 24, or 48 h). […] Images were evaluated at the conclusion of the study to assess changes in cell integrity and account for the effects of chemical exposure on uncharacteristic changes in concentration-dependent gene expression profiles. The results from these determinations of apparent cytotoxicity were annotated (yes/no) alongside the corresponding qNPA data for reference.At the conclusion of each treatment period, hepatocyte cultures (96-well) were washed with 1 volume of HBSS, lysed by addition of 25 ul ArrayPlate lysis buffer (HTG, Tucson, AZ), and 70 ul/well of Denaturation Oil, denatured by incubation at 95C for 10 min, and frozen at approximately -70C until analysis by nuclease protection assay (qNPA) (Roberts et al., 2007). For qNPA analysis, cell lysates were thawed at 50C for approximately 30 min, qNPA probes were added, and samples were incubated at 95C for 10 min to begin the detection process by denaturing the target RNA, dissociating the duplexes and secondary structure hybridization. At the conclusion of the hybridization period, S1 nuclease reagent was added to each sample to digest all nonprotected nucleotides at 50C for 60-90 min. […]

SMILES	outcome	AC50
CCOP(=O)(OCC)Oc1cc(C)nc(C(C)C)n1	inactive	–
CCOP(=S)(OCC)OC(Cl)C(Cl)(Cl)Cl (stereo not given)	inactive	–
CC(C1CC1)C(O)(Cn1cncn1)c1ccc(Cl)cc1 (stereo not given)	inactive	–
CCOP(=S)(OCC)SCCSCC	inactive	–
CCOP(=S)(OCC)Oc1ccc2c(C)c(Cl)c(=O)oc2c1	inactive	–
Nc1nc(N)nc(NC2CC2)n1	inactive	–
N#CSCSC#N	inactive	–
CCCCSP(=O)(SCCCC)SCCCC	inactive	–
CCOP(=S)(OCC)Oc1cc(C)nc(C(C)C)n1	inactive	–
CCCSP(=O)(OCC)Oc1ccc(Br)cc1Cl (stereo not given)	inactive	–
CCC(=NOC/C=C/Cl)C1=C(O)CC(C2CCOCC2)CC1=O (stereo not given)	inactive	–
O=C(O)c1cc(Oc2ccc(C(F)(F)F)cc2Cl)ccc1[N+](=O)[O-]	–	0.00442 µM (active)
CC1=NNC(=O)N(/N=C/c2cccnc2)C1	inactive	–
C#CC(C)(C)NC(=O)c1cc(Cl)cc(Cl)c1	inactive	–
CCc1cccc(CC)c1N(COC)C(=O)CCl	inactive	–
CCC(CC)Nc1c([N+](=O)[O-])cc(C)c(C)c1[N+](=O)[O-]	inactive	–
COc1cccc(C(=O)NN(C(=O)c2cc(C)cc(C)c2)C(C)(C)C)c1C	inactive	–
COP(=O)(NC(C)=O)SC (stereo not given)	inactive	–
C=C(C)[C@H]1Cc2c(ccc3c2O[C@@H]2COc4cc(OC)c(OC)cc4[C@@H]2C3=O)O1	inactive	–
CCc1cccc(C)c1N(C(=O)CCl)C(C)COC (stereo not given)	inactive	–

SMILES	outcome	AC50
CON=C(C(=O)OC)c1ccccc1CON=C(C)c1cccc(C(F)(F)F)c1	inactive	–
CC(C)[C@H](C(=O)O[C@H](C#N)c1cccc(Oc2ccccc2)c1)c1ccc(Cl)cc1	inactive	–
CN1COCN(Cc2cnc(Cl)s2)C1=N[N+](=O)[O-]	inactive	–
CCCSP(=O)(OCC)SCCC	inactive	–
CNC(=O)Oc1cccc2c1OC(C)(C)O2	inactive	–
O=[N+]([O-])c1cc(C(F)(F)F)c(Cl)c([N+](=O)[O-])c1Nc1ncc(C(F)(F)F)cc1Cl	inactive	–
Cc1nn(-c2cc(NS(C)(=O)=O)c(Cl)cc2Cl)c(=O)n1C(F)F	inactive	–
CCCOCC(=Nc1ccc(Cl)cc1C(F)(F)F)n1ccnc1	inactive	–
FC(F)C(F)(F)OCC(Cn1cncn1)c1ccc(Cl)cc1Cl (stereo not given)	inactive	–
COP(=O)(OC)SCn1c(=O)oc2cc(Cl)cnc21	inactive	–
CNc1cnn(-c2cccc(C(F)(F)F)c2)c(=O)c1Cl	inactive	–
CCOC(=O)COc1cc(-c2nn(C)c(OC(F)F)c2Cl)c(F)cc1Cl	inactive	–
CNC(=O)ON=C(SC)C(=O)N(C)C	inactive	–
C[Si](Cn1cncn1)(c1ccc(F)cc1)c1ccc(F)cc1	inactive	–
CC(C)=CC1C(C(=O)OCN2C(=O)C3=C(CCCC3)C2=O)C1(C)C (stereo not given)	inactive	–
CCOP(=S)(OCC)Oc1ccc([N+](=O)[O-])cc1	inactive	–
CCOP(=S)(Oc1cnc(C(C)(C)C)nc1)OC(C)C (stereo not given)	–	10.8 µM (active)
CSC1=N[C@@](C)(c2ccccc2)C(=O)N1Nc1ccccc1	inactive	–
Cc1ccn2nc(S(=O)(=O)Nc3c(F)cccc3F)nc2n1	inactive	–
COP(=O)(OC)OC(Br)C(Cl)(Cl)Br (stereo not given)	inactive	–
